Experimental data as given in PubChem BioAssay (Tox21).
Inconclusive results are not listed. A call without a number means that no potency is given here. Unmarked numbers belong to inactive results. Calls of active or inactive are those of the source. Calls come from the whole dose curve; as a rule, active = well fitted cell-killing curve with a large enough effect in the repeat runs; inconclusive = weak or mixed curves, or effect the other way; inactive = no such curve, though single readings can be large or run the other way.

Assay: Caspase-3/7 induction in CHO-K1 cells by small molecules, qHTS cell viability counter screen (AID 1346979); note: nearly all actives have a fitted effect of over 35% in size
Details: CellTiter-Fluor fluorescence, 17 h; series mostly up to 92.4 µM
Excerpt: National Center for Advancing Translational Sciences [NCATS]
NIH Chemical Genomics Center [NCGC]
U.S. Environmental Protection Agency [EPA]
National Institutes of Environmental Health Sciences [NIEHS]
National Toxicology Program [NTP]
U.S. Food and Drug Administration [FDA]
Apoptosis is a process of programmed cell death and plays a central role in the development of multicellular organisms. It is a highly regulated process and induces cell death by activating caspases, which are the members of cysteine aspartic acid-specific protease (caspase) family. Caspases involved in apoptosis are classified by their mechanism of action as initiator caspases (caspase-2, -8, -9 and -10) and executioner caspases (caspase-3, -6, and -7). Inhibition of apoptosis results in number of cancers, autoimmune diseases, inflammatory diseases and viral infection. To identify small molecule compounds that induce apoptosis, a homogeneous, luminescent Caspase-Glo 3/7 assay was used. Wild type CHO-K1 cells were used to screen Tox21 libraries for identifying caspase-3/7 activity inducers. Also cytotoxicity of the compounds was tested in parallel by measuring the cell viability using CellTiter-Fluor assay system in the same wells.
Tox21 Assay Protocol Summary:
CHO-K1 cells were dispensed at 1,500 per well in 5uL of culture medium into white solid bottom 1536-well plates (Corning Life Sciences, Corning, NY) using a Multidrop Combi (Thermo Scientific, Waltham, MA) dispenser. The assay plates were incubated at 37 C and 5% CO2 for 5hr, and then 23nL of compounds dissolved in DMSO and positive control were transferred using a Pintool station (Wako, San Diego, CA). The assay plates were incubated at 37C and 5% CO2 for 17hr. For cytotoxicity read, after 16hr incubation at 37C, 1uL CellTiter-Fluor reagent (Promega Corporation, Madison, WI) was added to each well of the assay plates using Flying Reagent Dispenser (FRD, Aurora Discovery, San Diego, CA). After 1hr incubation at 37C and 5% CO2, the fluorescence signal was quantified using a ViewLux plate reader (PerkinElmer, Shelton, CT).
Potency is the fitted concentration of half-maximal effect.

SMILES | Potency | activity change, negative = cytotoxicity
CC(CO)(CO)C(=O)O | inactive | 
CCN(CC)CC(=O)Nc1c(C)cccc1C(=O)OC | inactive | 
CC(C)c1ccc(C(=O)N=C(N)N)cc1S(C)(=O)=O | inactive | 
O=S(=O)(Cl)c1c(Cl)cccc1Cl | inactive | 
c1ccc(CNc2ncnc3c2ncn3C2CCCCO2)cc1 (stereo not given) | inactive | 
CCN(CC)C(=O)/C(C#N)=C/c1cc(O)c(O)c([N+](=O)[O-])c1 | 26.6 µM (active) | 
CC(C)(C)C1(CCc2ccc(Cl)cc2)CO1 (stereo not given) | inactive | 
CCN(CC)CCOc1ccccc1C(=O)CCc1ccccc1 | inactive | 
CSCC[C@H](NC(=O)[C@H](Cc1c[nH]c2ccccc12)NC(=O)CCNC(=O)OC(C)(C)C)C(=O)N[C@@H](CC(=O)O)C(=O)N[C@@H](Cc1ccccc1)C(N)=O | inactive | 
FC(F)(F)C(F)(F)C(F)(F)C(F)(F)CCI | inactive | 
C[C@@H]1[C@H](O)[C@@H](C)/C=C/C=C\C=C\C=C\C=C\C=C\C=C\[C@H](O[C@@H]2O[C@H](C)[C@@H](O)[C@H](N)[C@@H]2O)C[C@@H]2O[C@](O)(C[C@@H](O)C[C@@H](O)[C@H](O)CC[C@@H](O)C[C@@H](O)CC(=O)O[C@H]1C)C[C@H](O)[C@H]2C(=O)O (stereo in doubt) | 61.1 µM (active) | 
CCN(CC)C(=O)N1CCN(C)CC1 | inactive | 
Nc1ccc(F)cc1 | inactive | 
CNS(=O)(=O)c1cc(C(=O)N2CCC(CCN3C4CCC3CC(n3c(C)nc5ccccc53)C4)(c3cccc(F)c3)CC2)c(Cl)cc1F (stereo not given) | 17.2 µM (active) | 
CC(C(=O)O)c1ccc(C(=O)c2cccs2)cc1 (stereo not given) | inactive | 
O=C1OC[C@H](Cc2cccc(O)c2)[C@H]1Cc1cccc(O)c1 | inactive | 
CN1C(CSCC(F)(F)F)Nc2cc(Cl)c(S(N)(=O)=O)cc2S1(=O)=O (stereo not given) | inactive | 
CCN(CC)c1cccc(O)c1 | inactive | 
O=C1[C@@H]2[C@H]3CC[C@H](C3)[C@@H]2C(=O)N1CCCCN1CCN(c2ncccn2)CC1 | inactive | 
CC1=CC[C@@H]2C[C@H]1C2(C)C |  | -0.814% [at 19 µM]

SMILES | Potency | activity change, negative = cytotoxicity
CC[C@@H](CO)NCCN[C@@H](CC)CO | inactive | 
Cc1c[nH]c2ccccc12 | inactive | 
CCN(CC)CCNC(=O)c1cc(Cl)c(N)cc1OC | inactive | 
O=c1[nH]c2cc(C(F)(F)F)c(N3CCOCC3)cc2n(CP(=O)(O)O)c1=O | inactive | 
CNC1CCCN(c2c(F)cc3c(=O)c(C(=O)O)cn(C4CC4)c3c2OC)C1 (stereo not given) | inactive | 
Cc1ccc(Nc2c(F)cccc2Cl)c(CC(=O)O)c1 | inactive | 
O=C1CC[C@@H](C(=O)O)N1 | inactive | 
COC(C)(C)OC | inactive | 
Nc1ccn([C@H]2CS[C@@H](CO)O2)c(=O)n1 | inactive | 
CCOC(=O)c1c(N)sc2c1CCN(Cc1ccccc1)C2 | inactive | 
C=C(C)c1ccccc1 | inactive | 
CNc1c2c(nn1C)CCCC2 | inactive | 
CC1=CC[C@@]23C[C@@H]1C(C)(C)[C@@H]2CC[C@H]3C | inactive | 
CC(C)N=C=NC(C)C | inactive | 
c1ccc2sc(SSc3nc4ccccc4s3)nc2c1 |  | 8.61% [at 19 µM]
Cc1ccc(S(=O)(=O)NC(=O)NC2CCCCC2)cc1 | inactive | 
SCCc1cnccn1 | inactive | 
Oc1cccc2[nH]ccc12 | inactive | 
CCOCCC(=O)OCC | inactive | 
COc1ccc(-c2cc(C(F)F)nn2-c2ccc(S(N)(=O)=O)cc2)cc1F | inactive | 
